The record followed here is PubChem BioAssay.

The nature of this assay: differential killing of epithelial or mesenchymal cells, primary screen, imaging, PC-3E GFP, TEM4-18 mCherry, co-culture (AID 1345086).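 Note: cells exposed to compound for 72 h before imaging.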 The settings on record: imaging cell counts, measured here: epithelial PC-3E GFP cell survival, at 1 µM.
The molecule `C[C@]12C=CC(=O)C=C1CCC1C2[C@@H](O)C[C@@]2(C)C1CC[C@]2(O)C(=O)COP(=O)(O)O` (some centres not stated) showed a normalised cell number of 0.86.
`CC(C)OC(=O)CCC/C=C\C[C@@H]1[C@@H](/C=C/C(O)COc2cccc(C(F)(F)F)c2)[C@H](O)C[C@@H]1O` (some centres not stated): the normalised cell number is 1.24.
For `CC12CCC3c4ccc(O)cc4CCC3C1C[C@H](O)[C@@H]2O` (some centres not stated), the normalised cell number was found to be 0.91.
As for `CC(C)(CO)C(O)C(=O)NCCC(=O)NCCSSCCNC(=O)CCNC(=O)C(O)C(C)(C)CO` (configuration not stated), the figure is 0.82; as for `COc1cc(O)cc(C(=O)c2ccccc2)c1S(=O)(=O)O`, 1.17.
Then `NCCCC(N)C(=O)O` (configuration not stated), with 0.99.
As for `N[C@@H](CO)c1ccccc1`, the figure is 0.97.
In the case of `CC(=O)Oc1cc2c(s1)CCN([C@H](C(=O)C1CC1)c1ccccc1F)C2`, the normalised cell number was 0.87.
Molecule `Cc1oc(=O)oc1CN1CCN(c2cc3c(cc2F)c(=O)c(C(=O)O)c2n3C(C)C2)CC1` (configuration not stated) gave a normalised cell number of 0.97.
In turn, `O=C(O)c1ccccc1-c1c2cc(I)c(=O)c(I)c-2oc2c(I)c(O)c(I)cc12` came in with a normalised cell number of 0.98.
`NC(N)=NCCCC(N)C(=O)O` (configuration not stated): the normalised cell number was found to be 1.05.
Then `Cc1cc(=O)c(C(=O)N[C@@H](C(=O)N[C@@H]2C(=O)N3C(C(=O)O)=C(CSc4nnnn4C)CSC23)c2ccc(O)cc2)c[nH]1` (some centres not stated), with 1.24; and `CC1(C)O[C@@H]2CC3C4CCC5=CC(=O)C=C[C@]5(C)C4[C@@H](O)C[C@]3(C)[C@]2(C(=O)CO)O1` (some centres not stated), with 1.22; and `C=C(C)C1CC=C(C)CC1` (configuration not stated), with 1.03.
In turn, `NC(=O)C1CCCN1C(=O)C(Cc1cnc[nH]1)NC(=O)C1CCC(=O)N1` (configuration not stated) gave a normalised cell number of 0.94.
Then `OC[C@@H](O)[C@H](O)[C@@H](O)[C@H](O)CO`, with 0.97; and `COc1nc(N)nc2c1ncn2C1O[C@H](CO)[C@@H](O)[C@@H]1O` (some centres not stated), with 0.92; and `Nc1nc(NC2CC2)c2ncn(C3C=C[C@@H](CO)C3)c2n1` (some centres not stated), with 1.1.
Then `CCN(CC)C(=O)C1(c2ccccc2)CC1CN` (configuration not stated), with 1.08; and `Cc1cc(CC(C)CC(C)(C)C)n(O)c(=O)c1` (configuration not stated) (tested in a mixture with another compound), with 1.04.
Then `CC1/C=C/C=C/C=C/C=C/C=C/C=C/C=C/C(O[C@@H]2O[C@H](C)[C@H](O)[C@@H](O)[C@@H]2N)CC(O)C(C(=O)O)C(O)CC(=O)CC(O)CC(O)CC(O)CC(=O)CCCC(=O)CC(=O)OC1C(C)CC(C)C(O)CC(=O)c1ccc(N)cc1` (some centres not stated), with 1.09; and `CCCC[C@@H](CC)COC(=O)C(C#N)=C(c1ccccc1)c1ccccc1`, with 1.19; and `O=C1c2c(O)cccc2[C@@H](O[C@@H]2O[C@H](CO)[C@H](O)[C@@H](O)[C@H]2O)c2cc(CO)cc(O)c21`, with 1.12.
For `Cc1cc2nc3c(=O)[nH]c(=O)nc-3n(C[C@@H](O)[C@@H](O)[C@@H](O)COP(=O)(O)O)c2cc1C`, the normalised cell number is 1.03.
As for `C#C[C@]1(O)CCC2C3CCc4cc(OC5CCCC5)ccc4C3CC[C@@]21C` (some centres not stated), the figure is 1.02; as for `CSCC[C@H](NC(=O)[C@H](Cc1c[nH]c2ccccc12)NC(=O)[C@H](C)NC(=O)OC(C)(C)C)C(=O)N[C@@H](CC(=O)O)C(=O)N[C@@H](Cc1ccccc1)C(N)=O`, 1.15.
With `C[C@]12CCC(=O)C=C1[C@@H]1C[C@@H]1C1C2CC[C@@]2(C)C1[C@@H]1C[C@@H]1[C@@]21CCC(=O)O1` (some centres not stated), the normalised cell number stood at 1.4.
Then `COc1c(O)cc2c(c1O)[C@H]1O[C@H](CO)[C@@H](O)[C@H](O)[C@@H]1OC2=O`, with 1.23.
As for `CC(C)(O)c1ccccc1CC[C@@H](SC1(CC(=O)O)CC1)c1cccc(/C=C/c2ccc3ccc(Cl)cc3n2)c1`, the figure is 1.13.
Turning to `CC(C)C/C=C/C=C\C(=O)N[C@@H](CC(N)=O)C(=O)N[C@@H]1C(=O)N[C@H](c2ccc(O)cc2)C(=O)N[C@H](CCCN)C(=O)N[C@H]([C@H](C)O)C(=O)N[C@@H](c2ccc(O)cc2)C(=O)N[C@H](c2ccc(O)cc2)C(=O)N[C@@H]([C@H](C)O)C(=O)N[C@@H](Cc2ccccc2)C(=O)N[C@H](CCCN)C(=O)N[C@@H](c2ccc(O[C@@H]3O[C@H](CO)[C@H](O)[C@@H](O)[C@@H]3O[C@@H]3O[C@H](CO)[C@@H](O)[C@H](O)[C@H]3O)cc2)C(=O)NC(C(C)O)C(=O)N[C@@H](c2ccc(O)cc2)C(=O)NCC(=O)N[C@@H](CC(C)C)C(=O)N[C@H](C)C(=O)N[C@@H](c2ccc(O)c(Cl)c2)C(=O)O[C@@H]1C(N)=O` (some centres not stated), the normalised cell number was found to be 1.04.
Then `O=C1SCN(Cc2ccccc2)CN1Cc1ccccc1`, with 0.96; and `CC(=O)[C@H]1CCC2C3CC=C4C[C@@H](OC(=O)CCC(=O)O)CC[C@]4(C)C3CC[C@@]21C` (some centres not stated), with 1.07.
